Our source for the outcome and AC50 values is PubChem BioAssay (EPA / NIEHS).

Several values for one entry are separate records, joined by “and”; a condition that tells them apart may be missing. Equal values may be shown once. The source holds several records for some structures; these can differ, active in one and inactive in another. Activity calls are given as the source filed them. Rule for the calls: active = hit-call score of the fitted dose curve at least 0.9, where 1 is the maximum; inactive = score below 0.9.

The assay in a line: CCTE_Shafer_MEA_dev_burst_rate: CCTE's Neural Network Formation Assay for Burst Rate, Shafer Lab (AID 2284042). On the procedure: CCTE_Shafer_MEA_dev assay is conducted using Axion Biosystems 48 well microelectrode array (MEA) plates and Maestro recording system. Each well of the MEA plate contains a grid of 16 microelectrodes embedded in the culture surface. Electrically active cells, such as neurons, can be cultured over the electrodes, and electrical activity in these cells can be recorded extracellularly. The spontaneous firing of neurons is captured from each electrode on a microsecond timescale providing both temporally and spatially precise data. […] The CCTE_Shafer_MEA_dev assay uses primary cultures of rat cortical neurons. Recordings are made on days post-plating 5, 7, 9 and 12. As these cultures mature over time, neural networks develop functional activity and form cohesive networks in which electrical activity can be highly coordinated. CCTE_Shafer_MEA_dev_burst_rate is 1 of 19 assay components of the CCTE_Shafer_MEA_dev assay. It measures the frequency of single-electrode bursts (temporally-clustered groups of action potential firing) as the total number of bursts divided by the length of the recording in a microelectrode array (MEA) using Axion Biosystems Maestro 768 channel amplifier with the AxIS adaptive spike detector. The mean bursting rate is averaged across the active electrodes to report a well-mean value. To collapse across multiple recordings made on days post-plating 5, 7, 9 and 12, the trapezoidal area-under-the-curve of the component is calculated.Data from the assay component CCTE_Shafer_MEA_dev_burst_rate was analyzed into 1 assay endpoint. This assay endpoint, CCTE_Shafer_MEA_dev_burst_rate, was analyzed in the negative analysis fitting direction relative to DMSO as the negative control and baseline of activity. Using a type of functional reporter, gain or loss-of-signal activity can be used to understand electrical activity.
On the day prior to culture, each well was coated thoroughly with 150 uL of 0.05% polyethyleneimine (PEI, Sigma Cat P3143) in 50 mM HEPES (Sigma Cat H7523) at a pH of 8. The plate was incubated at 37C for one hour. PEI was rinsed out with 500 uL of sterile water three times. Plates were stored at 4C until the day of culture. This culture was plated at a seeding density of 1.5 x 10^5 cells/well on a 48-well MEA plate, prepared as described above. Cells were administered via a 25 uL media/laminin ([…]; Sigma Cat L2020-1MG) drop directly onto the microelectrode array, as adding the cells with the laminin results in better attachment than pre-coating with laminin. After 2 hours, an additional 475 uL of cortical media was added and the cells returned to the incubator. Exposure starts at day 0 of plating and is continued over twelve days of network development until the experiment is terminated. Cells are fed with fresh medium on DIV 5 and 9, following the recordings on those days. The entire volume of media in the well is exchanged and any vehicle or compound treatment is renewed. Complete details are found in OP-NHEERL/ISTD/SBB/TJS/2015-03-r0 (available on request, email shafer.tim@epa.gov). Measurement of the electrical activity is non-invasive, and recordings can be made from the same plate over multiple different days of the culture. In cortical neurons, this allows for the measurement of extracellular action potentials over the period during which networks form in the MEA plate.
As for `O=P(OCCCl)(OCCCl)OCCCl`, the compound was classed as inactive. On to `OCCOCCO`, for which the compound was classed as inactive.

Regarding `ClC1=C(Cl)[C@]2(Cl)[C@H]3[C@H]([C@@H]4C=C[C@H]3C4)[C@@]1(Cl)C2(Cl)Cl`, the AC50 was 5.95 µM (active). Turning to `COC(=O)Nc1nc2ccccc2[nH]1`, the outcome was inactive. On to `CCNS(=O)(=O)C(F)(F)C(F)(F)C(F)(F)C(F)(F)C(F)(F)C(F)(F)C(F)(F)C(F)(F)F`, for which the result was inactive. For the compound `Clc1ccc(C(c2ccc(Cl)cc2)C(Cl)Cl)cc1`, the AC50 was 8.68 µM (active). Consider `CNC(=O)Oc1cccc2c1OC(C)(C)C2`, for which the compound was classed as inactive. As for `ClC1=C(Cl)C2(Cl)C3C(Cl)C=CC3C1(Cl)C2(Cl)Cl` (stereo unspecified), the AC50 was 2.74 µM (active). For `CC(C)(O)c1cnn2c(-c3ccc(F)c(-c4c(F)cccc4C#N)c3)cnc2n1`, the outcome was inactive. In the case of `COP(=S)(OC)SCN1C(=O)c2ccccc2C1=O`, the AC50 is 61.3 µM (active) and the call was inactive. As for `CCC[CH2][Sn]([Cl])([CH2]CCC)[CH2]CCC`, the AC50 was 0.043 µM (active). Regarding `Nc1cc(Cl)cc(C(=O)O)c1Cl`, the call was inactive.

For the compound `C1=Cc2cccc3cccc1c23`, the result was inactive. `[Cl-].[Cl-].[Hg+2]`: the AC50 is 0.923 µM (active). For `CN(C)[C@@H]1C(=O)C(C(N)=O)=C(O)[C@@]2(O)C(=O)C3=C(O)c4c(O)cccc4[C@@](C)(O)[C@H]3C[C@@H]12`, the compound was classed as inactive.

On to `[O-][Cl+]O`, for which the call was inactive. On to `CCCCOC(=O)c1ccccc1C(=O)OCc1ccccc1`, for which the compound was classed as inactive. Regarding `Clc1ccc(C(c2ccc(Cl)cc2)C(Cl)(Cl)Cl)cc1`, the AC50 is 7.69 µM (active) and 6.09 µM (active).

For the compound `CC(C)(C)C(O)(CCc1ccc(Cl)cc1)Cn1cncn1` (stereo unspecified), the compound was called inactive. As for `CC(C)COC(=O)c1ccccc1C(=O)OCC(C)C`, the compound was classed as inactive.
